The results in this text go back to PubChem BioAssay (NCATS).

Values joined by “and” are separate entries in the source; they are usually repeats but may differ in a detail not shown here. Identical values can stand only once. Unmarked numbers belong to inactive results. Results filed as inconclusive are left out. Active and inactive are the calls of the source. Unless noted, calls follow the shape of the dose curve; as a rule, active = well fitted curve in either direction with a large enough effect (not every such curve was filed as active); inconclusive = small, poorly fitted or top-dose-only effect, or another doubt; inactive = flat fitted curve, though single readings scatter.

A short description of test [1]: AP1 Signaling Pathway (AID 357).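 Also: ME-180 reporter cells stimulated with EGF at its EC50 level; % is scaled to controls: 0 for no effect and ±100 for the full control effect.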 To be noted: ME-180 AP-1-bla reporter, EGF-induced, beta-lactamase ratio, 5 h. A digest of the protocol: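 AP-1-bla ME-180 cells, Opti-MEM + 0.5% dialyzed FBS, plated overnight 37 °C. Cpd titration + EC50 EGF, 5 h 37 °C. CCF4 2.5 h RT; ex 405, em 460/530 ratio → %activity, AC50.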
Test [2] addresses Cytochrome P450 1A2 (Homo sapiens) (UniProt P05177). The experiment in a line: p450-cyp1a2 (AID 410; calls by dose curve; also: potency is read from the fitted curve at half-maximal effect;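 as to activity change, negative = inhibition: -100% = full effect of reference inhibitor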). Conditions: recombinant CYP1A2, luciferin-ME demethylation, luminescence; series mostly up to 57 µM. A digest of the protocol: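 O-Demethylation of luciferin 6' methyl ether by human CYP1A2 is monitored as luciferase luminescence. Substrate sits at Km (100uM); enzyme is 20nM. Values are scaled to 57 uM furafylline as maximal inhibition.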

Test [3] is described as follows: NFAT Signaling Pathway (AID 444).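 Also: carbachol stimulus at about its EC50 of 1 µM final; % is scaled to controls: 0 for no effect and ±100 for the full control effect.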 To be noted: Jurkat NFAT-bla M1, carbachol, beta-lactamase ratio, 5 h. A digest of the protocol: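 Jurkat cells with NFAT-driven β-lactamase reporter and co-expressed M1 receptor, stimulated with carbachol (final 1 uM, ~EC50), compound titration, 5 h at 37 °C. CCF4 loaded 1 h at RT; 460/530 nm ratio gave %activity and AC50.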
The nature of test [4]: Stat Signaling Pathway (AID 446).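 Also: ME-180 cervical cancer cells given 40 pM IL-6 alongside compound; SIE-controlled beta-lactamase reporter measured as 460/530 nm FRET emission ratio; % is scaled to controls: 0 for no effect and ±100 for the full control effect.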 Conditions: ME-180 (cervical carcinoma) SIE beta-lactamase reporter, IL-6 stimulated, 5 h; series mostly up to 17.2 µM. A digest of the protocol: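 Normalization used AC90 stimulation (300 pM IL-6) and AC90 inhibition (125 nM pan-JAK inhibitor at 40 pM IL-6). The underlying signal is SIE-driven beta-lactamase in ME-180 cells after 5 h IL-6 exposure with compound.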

Test [5] concerns the target Mitogen-activated protein kinase 10 (Mus musculus) (UniProt Q61831). The experiment in a line: JNK3 AlphaScreen Assay (AID 530).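 Also: kinase came from lysate of stimulated human HepG2 cells; signal reports phosphorylation of biotinylated GST-cJun 1-79 at Ser73 with 10 µM ATP; % is scaled to controls: 0 for no effect and ±100 for the full control effect.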 To be noted: JNK3 lysate, c-Jun phosphorylation; series mostly up to 57.1 µM. An outline of the steps: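 Activity was read by AlphaScreen after JNK3-containing HepG2 lysate (cytokine pre-activated) phosphorylated biotinylated GST-cJun with 10 uM ATP at room temperature. Phospho-Ser73 cJun antibody with Protein-A acceptor beads provided detection.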
Background: Bead proximity is the source of the signal in Alpha formats.

The target in test [6] is Lysosomal acid glucosylceramidase (Homo sapiens) (UniProt P04062). The experiment in a line: Glucocerebrosidase-p2 (AID 348; in the data active = potency below about 10 µM; also: potency is read from the fitted curve at half-maximal effect). Conditions: purified GBA, blue fluorogenic substrate, 40 min. An outline of the steps:
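Normal human glucocerebrosidase (0.2 nM) with blue fluorogenic substrate (80 uM final) in citrate/phosphate pH 5.9 with 10mM sodium taurocholate, 0.01% tween-20; 40 min RT, NaOH/glycine stop; fluorescence Ex 365/Em 440; AC50 from a titration from 0.6 nM upwards.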

Test [7] concerns the target Glucocorticoid receptor (Homo sapiens) (UniProt P04150). The experiment in a line: GR-GFP Redistribution (AID 450;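 active = compounds whose dose series gives a full or clear partial fitted curve of increased nuclear translocation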; also: potency is read from the fitted curve at half-maximal effect). To be noted: U2OS GR-GFP nuclear translocation, laser cytometry, 2 h.
For test [8] the target is unchanged. The experiment in a line: GR-EFC Redistribution (AID 451; calls by dose curve; also: potency is read from the fitted curve at half-maximal effect). To be noted: CHO-K1 GR-EFC translocation, beta-gal luminescence, 2 h. An outline of the steps:
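CHO-K1 cells expressing nuclear EA and GR-ED fragments of b-gal; compounds titrated up to 46 uM final, 2 h at 37 C. GR nuclear translocation read as complemented b-gal luminescence after 1 h RT detection.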

Sequence of Cytochrome P450 1A2 (Homo sapiens) (P05177 whole entry, looked up): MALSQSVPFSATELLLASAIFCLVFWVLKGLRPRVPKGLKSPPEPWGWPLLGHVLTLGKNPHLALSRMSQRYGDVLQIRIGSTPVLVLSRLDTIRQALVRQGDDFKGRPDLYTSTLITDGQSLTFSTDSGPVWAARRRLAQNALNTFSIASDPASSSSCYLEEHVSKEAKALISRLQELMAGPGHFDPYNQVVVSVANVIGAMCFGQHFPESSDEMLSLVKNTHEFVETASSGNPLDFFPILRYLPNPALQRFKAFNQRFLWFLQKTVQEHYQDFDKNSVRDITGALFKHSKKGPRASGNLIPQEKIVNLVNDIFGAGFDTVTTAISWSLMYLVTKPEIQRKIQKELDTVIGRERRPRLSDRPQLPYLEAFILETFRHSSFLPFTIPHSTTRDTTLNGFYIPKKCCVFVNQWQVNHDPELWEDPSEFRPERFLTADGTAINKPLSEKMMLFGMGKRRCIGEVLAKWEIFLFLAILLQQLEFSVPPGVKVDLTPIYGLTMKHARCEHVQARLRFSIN
Sequence of Glucocorticoid receptor (Homo sapiens) (P04150 whole entry, looked up): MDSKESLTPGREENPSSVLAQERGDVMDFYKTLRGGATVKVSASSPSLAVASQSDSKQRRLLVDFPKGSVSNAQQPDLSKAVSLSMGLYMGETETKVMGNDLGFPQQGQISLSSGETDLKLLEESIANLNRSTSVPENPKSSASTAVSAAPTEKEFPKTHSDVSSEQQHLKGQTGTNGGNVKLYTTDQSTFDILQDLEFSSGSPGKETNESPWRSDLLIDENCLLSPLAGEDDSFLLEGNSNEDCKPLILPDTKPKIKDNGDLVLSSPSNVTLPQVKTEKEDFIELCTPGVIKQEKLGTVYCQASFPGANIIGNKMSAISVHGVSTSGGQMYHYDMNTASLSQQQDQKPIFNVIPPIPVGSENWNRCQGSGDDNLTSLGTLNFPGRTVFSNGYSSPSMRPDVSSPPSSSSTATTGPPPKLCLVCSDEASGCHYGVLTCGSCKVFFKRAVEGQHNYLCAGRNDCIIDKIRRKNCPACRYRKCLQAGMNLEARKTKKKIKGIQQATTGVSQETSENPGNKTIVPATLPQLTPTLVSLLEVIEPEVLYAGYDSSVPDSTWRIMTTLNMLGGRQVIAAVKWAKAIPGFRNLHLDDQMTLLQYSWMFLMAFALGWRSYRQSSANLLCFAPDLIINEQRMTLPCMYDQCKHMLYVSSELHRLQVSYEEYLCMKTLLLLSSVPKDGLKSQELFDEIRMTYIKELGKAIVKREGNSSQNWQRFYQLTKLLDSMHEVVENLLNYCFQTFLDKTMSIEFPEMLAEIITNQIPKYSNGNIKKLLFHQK
Sequence of Lysosomal acid glucosylceramidase (Homo sapiens) (P04062 whole entry, looked up): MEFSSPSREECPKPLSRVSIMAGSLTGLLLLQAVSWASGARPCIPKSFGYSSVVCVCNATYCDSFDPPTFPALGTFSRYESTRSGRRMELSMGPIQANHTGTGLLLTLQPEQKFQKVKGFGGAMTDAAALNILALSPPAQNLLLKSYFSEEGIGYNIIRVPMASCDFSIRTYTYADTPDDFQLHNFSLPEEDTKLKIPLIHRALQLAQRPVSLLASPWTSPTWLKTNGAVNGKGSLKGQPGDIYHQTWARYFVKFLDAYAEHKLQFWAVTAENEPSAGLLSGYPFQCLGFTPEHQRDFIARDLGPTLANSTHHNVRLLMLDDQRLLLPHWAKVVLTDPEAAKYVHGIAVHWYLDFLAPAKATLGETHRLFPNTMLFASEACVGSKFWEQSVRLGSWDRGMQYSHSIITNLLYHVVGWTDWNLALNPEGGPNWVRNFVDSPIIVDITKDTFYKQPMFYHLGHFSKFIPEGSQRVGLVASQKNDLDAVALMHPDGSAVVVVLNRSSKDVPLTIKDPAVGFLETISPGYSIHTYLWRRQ

As for `O=c1n(CCCN2CCN(c3cccc(Cl)c3)CC2)nc2ccccn12`, the activity change, negative = inhibition is -7.19% and -2.29% in test [1] (at 17.2 µM (top of the series)); -2.63% in test [1] (at 38 µM (top of the series)); -9.78% in test [3] (at 17.2 µM (top of the series)); -3.74% in test [3] (at 38 µM (top of the series)). Moreover, the Potency result in test [2] was “inactive”. The outcome in test [4] and in test [5] was inactive.

`C1COC(NC(C2CC2)C2CC2)=N1`: the activity change, negative = inhibition in test [1] (at 17.2 µM (top of the series)) is -19.2% and -1.91%; in test [1] (at 38 µM (top of the series)) it was -23.4%; in test [3] (at 17.2 µM (top of the series)), -20.2% and 11.2%; in test [3] (at 38 µM (top of the series)), -2.75%. For the same compound, the Potency entry in test [2] is “inactive”. The outcome in test [4] and in test [5] was inactive.

Take `CN1CCN(CCCN2c3ccccc3Sc3ccc(C(F)(F)F)cc32)CC1`: the Potency in test [6] was more than 11.4 µM; in test [7] it was > 46 µM and > 20.6 µM; in test [8], > 46 µM and > 20.6 µM and > 9.22 µM. The activity change, negative = inhibition is 7.77% and 23.2% in test [1] (at 17.2 µM (top of the series)); 29.9% in test [1] (at 38 µM (top of the series)). Moreover, the compound was classed as inactive in test [4] and in test [5].

On to `Nc1nc2c(ncn2COCCO)c(=O)[nH]1`, for which the activity change, negative = inhibition in test [1] (at 17.2 µM (top of the series)) is 10.5% and -13.7%; in test [1] (at 38 µM (top of the series)), 1.53%; in test [3] (at 17.2 µM (top of the series)), -0.796% and 22.4%; in test [3] (at 38 µM (top of the series)), 9.44%. Also, the Potency result in test [2] was “inactive”. The call in test [4] and in test [5] was inactive. Besides, the Potency is > 46 µM and > 20.6 µM in test [7]; > 46 µM and > 20.6 µM in test [8].

For the compound `N[C@@H]1CONC1=O`, the activity change, negative = inhibition in test [1] (at 17.2 µM (top of the series)) was 4.13% and -17.2%; in test [1] (at 38 µM (top of the series)), 6.67% and -0.268% and -2.74%; in test [3] (at 17.2 µM (top of the series)) it was -1.83%; in test [3] (at 38 µM (top of the series)), -6.1% and -4.54% and -4.29%. In test [2], the Potency result was “inactive”. Moreover, the compound was classed as inactive in test [4] and in test [5]. Further, the Potency in test [7] is > 46 µM and > 20.6 µM; in test [8], > 46 µM and > 20.6 µM.

In the case of `CCCCNc1cc(C(=O)O)cc(S(N)(=O)=O)c1Oc1ccccc1`, the activity change, negative = inhibition in test [1] (at 17.2 µM (top of the series)) was 2.74% and -1.68%; in test [1] (at 38 µM (top of the series)) it was -1.83%; in test [3] (at 17.2 µM (top of the series)), 1.71% and -0.748%; in test [3] (at 38 µM (top of the series)), 7.04%. The call in test [4] and in test [5] was inactive.

As for `Cc1cnc(NC(=O)C2=C(O)c3ccccc3S(=O)(=O)N2C)s1`, the activity change, negative = inhibition in test [1] (at 17.2 µM (top of the series)) is -12.9%; in test [1] (at 38 µM (top of the series)), 1.25%; in test [3] (at 17.2 µM (top of the series)), -9.71%; in test [3] (at 38 µM (top of the series)), 11.3%. The compound was classed as inactive in test [4] and in test [5]. The Potency is > 46 µM and > 20.6 µM in test [7]; more than 46 µM in test [8].

For `Cc1oncc1C(=O)Nc1ccc(C(F)(F)F)cc1`, the activity change, negative = inhibition was -20.4% and 3.89% in test [1] (at 17.2 µM (top of the series)); -1.93% in test [1] (at 38 µM (top of the series)); 0.0794% and 7.99% in test [3] (at 17.2 µM (top of the series)); -5.42% in test [3] (at 38 µM (top of the series)). The Potency was 631 nM (active) and 63.1 nM (active) in test [2]; > 46 µM and > 20.6 µM in test [7]; > 46 µM and > 20.6 µM in test [8]. For the same compound, the outcome in test [4] and in test [5] was inactive.
